Drawing on ChEMBL document CHEMBL1157539, “Thousands of chemical starting points for antimalarial lead identification” (Nature, 2010), this text covers Inhibition for 64 compounds.

What is called Inhibition is the relative decrease from the control value, in per cent. Read a high Inhibition as a response far below the control.

Holding throughout (assay type): functional
In test [1] the test system is Plasmodium falciparum. As to the kind of experiment: GSK_TCMDC: Inhibition of Plasmodium falciparum 3D7 in whole red blood cells, using parasite LDH activity as an index of growth. Test compounds present at 2uM.
Test [2] deals with Plasmodium falciparum. As to the kind of experiment: GSK_TCMDC: Inhibition of Plasmodium falciparum Dd2 in whole red blood cells, using parasite LDH activity as an index of growth. Test compounds present at 2uM.
Test [3] deals with HepG2. Briefly: GSK_TCMDC: Percent inhibition of human HepG2 cell line. Test compounds present at 10uM.

Regarding `COc1cc(Cc2cnc(N)nc2N)cc(OCCCCCCN2C(=O)c3ccccc3C2=O)c1OC`, the Inhibition in test [1] came out at 95%; in test [2] it was 3%; in test [3], 15%.
`CCn1cc(C=C2Oc3c(ccc(O)c3CN3CCCCC3C)C2=O)c2ccccc21` (configuration not stated): the results for the Inhibition in test [1], in test [2] and in test [3] were 94%, 80% and 0%, respectively.
As to `CCNCc1cccc(-c2ccc3ccnc(N)c3c2)c1`, the figures for the Inhibition in test [1], in test [2] and in test [3] were 100%, 98% and 17%, respectively.
For `CCOC(=O)C(=O)N1c2ccc(OCC)cc2-c2c(ssc2=S)C1(C)C`, in that order: 99%, 100% and 5%.
For `COc1cccc(-c2cnc(N)c(-c3nc4ccc(F)cc4[nH]3)c2)c1.Cl`, in that order: 97%, 43% and 47%.
The corresponding values for `CN(C)c1ccc(CN2CCC(NC(=O)c3ccc(-c4cccc(Cl)c4)s3)CC2)cc1.O=C(O)C(F)(F)F` are 93%, 44% and 65%.
For `C=CCOc1cccc2c1CCN(CCN1CCC(NC(=O)c3ccc(-c4ccc(Cl)cc4)cc3)CC1)C2`, the Inhibition stood at 93% in test [1], 22% in test [2] and 35% in test [3].
In the case of `CN1CCN(CC(=O)Nc2cccc(-c3ccc(-c4nc5cc(C(F)(F)F)ccc5[nH]4)cc3)c2)CC1`, the figures for the Inhibition in test [1], in test [2] and in test [3] were 100%, 94% and 37%, respectively.
The corresponding values for `CCCCCN1CCC(CNS(=O)(=O)c2ccc(C(=O)Nc3cccc(C(F)(F)F)c3)cc2)CC1.O=C(O)C(F)(F)F` are 98%, 13% and 13%.
Take `Nc1nc(N)c2c(ccc3c2ncn3Cc2ccccc2)n1`: the values for the Inhibition in test [1], in test [2] and in test [3] were 96%, 96% and 71%, respectively.
In the case of `N=c1ccn(CC(=NO)c2ccc(Cl)c(Cl)c2)cc1`, the Inhibition in test [1] came out at 87%; in test [2], 81%; in test [3] it was 23%.
The corresponding values for `COc1ccc2ccccc2c1C=NN=c1cc[nH]c2ccc(F)cc12` are 87%, 10% and 11%.
For `CC(C)C[C@H](NC(=O)c1cc2ccccc2s1)C(=O)N[C@H]1CCN(Cc2ccc(OC[C@@H]3CCCN3C)c3ccccc23)C1.O=C(O)C(F)(F)F`, in that order: 100%, 93% and 69%.
The corresponding values for `O=C(CSc1nccn1C1CCCCC1)Nc1cc(C(F)(F)F)ccc1Cl` are 96%, 95% and 2%.
In the case of `CC(C)NCc1ccc(-c2cccc(-c3nc4cc(F)ccc4[nH]3)c2)cc1.O=C(O)C(F)(F)F`, the Inhibition is listed as 100% in test [1], 96% in test [2] and 14% in test [3].
For `O=C(/C=C/c1ccc(Cl)c(Cl)c1)NCCCCCN1CCC(CCNC(=O)Cc2ccc(Cl)cc2)CC1`, in that order: 83%, 0% and 45%.
The corresponding values for `CC1CCN(C(=O)CSc2nc(-c3ccc(C(C)C)cc3)no2)CC1` are 98%, 84% and 0%.
The corresponding values for `O=C(Nc1ccc(Cl)cc1)Nc1ccc(-c2csc(-c3nc4ccccc4[nH]3)c2)cc1` are 90%, 40% and 59%.
Regarding `O=C(O)C(F)(F)F.c1ccc2c(c1)CN(CC1CC1)CC1(CCN(Cc3c[nH]c4cnccc34)CC1)O2`, the Inhibition in test [1] came out at 100%; in test [2] it was 14%; in test [3], 30%.
The corresponding values for `COc1cccc(Cc2cnc3nc(N)nc(N)c3c2C)c1` are 94%, 76% and 57%.
In the case of `CCc1ccc(NC(=O)N(CCCn2ccnc2)Cc2csc(-c3ccc(CNCc4ccccc4)cc3)n2)cc1.O=C(O)C(F)(F)F`, the Inhibition in test [1] was determined as 100%; in test [2], 39%; in test [3], 9%.
With `COc1ccc(N(C)Cc2cnc3nc(N)nc(N)c3n2)cc1`, the figures for the Inhibition in test [1], in test [2] and in test [3] were 98%, 0% and 15%, respectively.
The corresponding values for `COc1cccc(Nc2nccc(-c3c(-c4cccc(NC(=O)c5c(F)cccc5F)c4)nn4ccccc34)n2)c1` are 98%, 98% and 35%.
For `CCc1cn(C)c2c(N3CCCC3=O)cc(C(=O)N[C@@H](Cc3ccccc3)[C@H](O)CNCc3cccc(OC)c3)cc12`, in that order: 96%, 97% and 7%.
The corresponding values for `Cl.Fc1cccc(COc2ccc(Nc3ncnc4sc(C#C[C@H]5CCCN5)cc34)cc2F)c1` are 98%, 17% and 13%.
Take `COc1cc2nc(NCC3CCN(c4nc(N)c5cc(OC)c(OC)cc5n4)CC3)nc(N)c2cc1OC`: the figures for the Inhibition in test [1], in test [2] and in test [3] were 92%, 73% and 12%, respectively.
As to `O=C(NCc1ccccn1)C(c1cc2ccccc2o1)N1CCN(C(c2ccccc2)c2ccccc2)CC1` (configuration not stated), the Inhibition in test [1] was 95%; in test [2] it was 68%; in test [3], 17%.
The corresponding values for `O=[N+]([O-])c1cc(C(c2ccc(O)c([N+](=O)[O-])c2)C(Cl)(Cl)Cl)ccc1O` are 93%, 98% and 2%.
The corresponding values for `Nc1ncc(-c2ccc(Cl)c(Cl)c2)c(N)n1` are 94%, 0% and 65%.
The corresponding values for `CCN(CCCN1CCCCC1)c1cc(C)nc(Nc2ccc(C)c(Br)c2)n1.O=C(O)C(F)(F)F` are 100%, 98% and 42%.
On to `CCCCC(CCCC)CN1C(=O)C(c2ccccc2)(c2ccccc2)N=C1N.O=CO`, for which the Inhibition was determined as 96% in test [1], 96% in test [2] and 28% in test [3].
Consider `CCOC(=O)C(NC(=O)Cc1ccccc1)C(C)C` (configuration not stated), for which the figures for the Inhibition in test [1], in test [2] and in test [3] were 96%, 98% and 39%, respectively.
The corresponding values for `COc1c(C2CCN(CCN3CCC(NC(=O)c4ccc(-c5ccc(C(F)(F)F)cc5)cc4)CC3)CC2)ccc2c1CCCC2` are 82%, 35% and 42%.
The corresponding values for `O=C(c1cc(OC(F)(F)F)ccc1O)N1CCN(c2ccccc2)CC1` are 88%, 1% and 0%.
The corresponding values for `C=C[C@]1(C)C[C@@H](OC(=O)c2n[nH]c3ccccc3c2=O)[C@]2(C)[C@H](C)CC[C@]3(CCC(=O)[C@H]32)[C@@H](C)[C@@H]1O` are 96%, 84% and 0%.
With `N#CCCn1nc(-c2ccc(Cl)cc2)c2c(c1=O)CCCC2`, the Inhibition is 94% in test [1], 32% in test [2] and 0% in test [3].
For `O=C(CCc1c[nH]cn1)Nc1cccc(-c2cccc(-c3nc4cc(C(F)(F)F)ccc4[nH]3)c2)c1`, in that order: 100%, 99% and 17%.
For `CN1CCN(c2ccc(Nc3nccc(-c4cnn5ncccc45)n3)cc2Cl)CC1`, in that order: 95%, 92% and 65%.
Take `N#CCSc1nnc(-c2ccccc2)c2ccccc12`: the figures for the Inhibition in test [1], in test [2] and in test [3] were 84%, 73% and 5%, respectively.
The corresponding values for `Cc1n[nH]c2cc(Nc3nccc(Nc4ccc(Oc5ccccc5)cc4)n3)ccc12.Cl` are 100%, 98% and 8%.
For `CCCOc1cc(Cc2cnc(N)nc2N)cc(OC)c1OC`, in that order: 85%, 1% and 21%.
The corresponding values for `O=C(NCCCCN1CCN(CC=Cc2ccccc2)CC1)c1ccc(NC(=O)c2cc(Cl)cc(Cl)c2)cc1` are 100%, 63% and 26%.
`Cc1sc2nc(CN3CCCC3)nc(-n3c(NCCO)nc4ccccc43)c2c1C`: the values for the Inhibition in test [1], in test [2] and in test [3] were 96%, 11% and 19%, respectively.
For `Cc1ccccc1C1CCN(C2CCC(NC(=O)c3csc(-c4cccc(Cl)c4)n3)CC2)CC1` (configuration not stated), in that order: 85%, 42% and 33%.
The corresponding values for `N#Cc1ccc(-c2ccc(C(=O)NCCCCN3CCC(c4cc(Br)c5c(c4O)CCCC5)CC3)cc2)cc1` are 100%, 50% and 93%.
Regarding `Cc1cnc(NCCc2ccc(F)cc2)nc1NCCC(=O)Nc1ccccc1.O=C(O)C(F)(F)F`, the results for the Inhibition in test [1], in test [2] and in test [3] were 89%, 17% and 3%, respectively.
The corresponding values for `O=C(Nc1cccc(CN2CCCN(Cc3ccc(O)cc3)CC2)c1)c1cccc(C(F)(F)F)c1.O=C(O)C(F)(F)F` are 100%, 71% and 9%.
The corresponding values for `Br.N=c1sc2ccccc2n1CC(O)c1ccc(Cl)c(Cl)c1` (configuration not stated) are 99%, 74% and 4%.
For `COc1cccc(NC(=O)COc2ccc(C(=O)Nc3nc4ccccc4[nH]3)cc2)c1`, in that order: 99%, 29% and 19%.
Regarding `COc1ccccc1C(=O)Nc1cccc(N2CCC(NCc3ccc(-n4cccn4)cc3)CC2)c1`, the results for the Inhibition in test [1], in test [2] and in test [3] were 86%, 30% and 9%, respectively.
The corresponding values for `C=CCOc1ccc(CNC2CCN(Cc3ccccc3)CC2)cc1Br.O=C(O)C(=O)O` are 92%, 8% and 9%.
For `CCCCCCCCNCCCSCCCNCCCCCCCC.Cl`, in that order: 97%, 47% and 63%.
The corresponding values for `O=C(N[C@H]1CCN(Cc2ccc(OCCN3CCCC3)c(Cl)c2)C1)c1ccc(Cl)c(Cl)c1.O=C(O)C(F)(F)F` are 100%, 46% and 68%.
With `CC(=O)Nc1ccc(S(=O)(=O)NC2=NC(=N)N(OCc3ccc(Cl)c(Cl)c3)C(C)(C)N2)cc1`, the Inhibition in test [1] turned out to be 93%; in test [2] it was 98%; in test [3], 44%.
The corresponding values for `Cl.O=C(c1ccc(Cl)c(Cl)c1)N1CCc2c([nH]c3ccccc23)C1CN1CCCC1` (configuration not stated) are 94%, 16% and 83%.
For `CN1CCN(CC(=O)Nc2cccc(-c3ccc(-c4nc5cc(F)ccc5[nH]4)s3)c2)CC1`, in that order: 100%, 94% and 71%.
For `OC1(C(F)(F)F)CC(c2ccccc2)=NN1c1nncc(-c2ccccc2)n1` (configuration not stated), in that order: 99%, 3% and 0%.
Take `O=C(Nc1ccc(-c2nc3cc4ccccc4cc3[nH]2)cc1)c1cccc(Br)c1`: the Inhibition in test [1] amounted to 100%; in test [2], 89%; in test [3], 50%.
The corresponding values for `Br.CC1(C)N=C(N)N=C(N)N1OCCCOc1cccc(C(=O)O)c1` are 94%, 96% and 73%.
The corresponding values for `COc1c(C)cc(I)cc1CNCCCNc1cc(=O)c2ccccc2[nH]1` are 84%, 0% and 0%.
As to `O=C(O)C(F)(F)F.c1cc(-c2ccc(CN3CCCCC3)cc2)cc(-c2nc3ccccc3[nH]2)c1`, the Inhibition in test [1] is reported as 100%; in test [2], 79%; in test [3], 39%.
The corresponding values for `O=C(CSc1nccn1C1CCCC1)Nc1cc(C(F)(F)F)ccc1Cl` are 96%, 94% and 0%.
Regarding `CC(=O)c1ccc(O)c(CC(O)CO)c1` (configuration not stated), the figures for the Inhibition in test [1], in test [2] and in test [3] were 100%, 0% and 3%, respectively.
For `CCCC1N=C(N)N=C(N)N1c1cccc(C(F)(F)F)c1.Cl` (configuration not stated), in that order: 95%, 7% and 22%.
